Measured values taken from PubChem BioAssay AID624141 (Broad Institute, 2012).
About 260 (1.5%) of roughly 17,000 compounds were called active.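 The calls were made as follows: active = spot fluorescence over background with P-value below 7% in all four replicate spots, showing protein binding; inactive = the rest.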 Many of the other results were omitted from the sample, so actives are more common in it than they were.

target: Myc proto-oncogene protein (Homo sapiens) (UniProt P01106); assay: small molecules binding His-tagged c-Myc – biochemical, small molecule microarray, anti-His fluorescence, primary screen (AID 624141)
Sequence (P01106 whole entry, looked up): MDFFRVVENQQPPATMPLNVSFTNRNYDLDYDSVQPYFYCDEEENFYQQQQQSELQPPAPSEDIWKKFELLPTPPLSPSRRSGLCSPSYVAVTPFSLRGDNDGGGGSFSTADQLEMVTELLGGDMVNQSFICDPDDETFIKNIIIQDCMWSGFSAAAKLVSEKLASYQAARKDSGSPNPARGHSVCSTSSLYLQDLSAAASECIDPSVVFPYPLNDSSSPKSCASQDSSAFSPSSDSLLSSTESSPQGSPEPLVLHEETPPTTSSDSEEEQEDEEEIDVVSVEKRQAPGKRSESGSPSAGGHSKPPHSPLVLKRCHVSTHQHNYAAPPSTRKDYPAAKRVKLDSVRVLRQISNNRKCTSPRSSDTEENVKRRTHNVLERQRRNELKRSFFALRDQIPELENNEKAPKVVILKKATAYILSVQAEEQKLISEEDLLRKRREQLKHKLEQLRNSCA

| Compound | outcome |
| --- | --- |
| Cc1nn(-c2ccccc2)c(CC(C)(C)C(=O)O)c1C(=O)O | inactive |
| C[C@H](CO)N1C[C@H](C)[C@H](CN(C)Cc2ccc(C(F)(F)F)cc2)Oc2c(NC(=O)C3CCOCC3)cccc2C1=O | inactive |
| CC(C)NC(=O)Nc1ccc2c(c1)C(=O)N([C@@H](C)CO)C[C@@H](C)[C@H](CN(C)C(=O)Cc1ccccc1)OCCCC[C@H](C)O2 | inactive |
| CC(C)NC(=O)N(C)C[C@H]1OCCCC[C@@H](C)Oc2ccc(NC(=O)Nc3cccc4ccccc34)cc2C(=O)N([C@H](C)CO)C[C@@H]1C | inactive |
| C=C1C[C@@]23CC[C@@H]4[C@](C)(CO)CCC[C@@]4(C)[C@@H]2CC[C@@H]1C3 | inactive |
| Cc1cc(C)nc(SC2CCCCC2NS(=O)(=O)c2ccc(Cl)cc2)n1 (centres undefined) | inactive |
| CN(C)c1ccc(NC(=O)CSc2nc3c(c(C(F)(F)F)c2C#N)CCCCCC3)cc1 | inactive |
| CN(C)c1nc(SCCO)nc(N(C)C)n1 | inactive |
| CC(C)NC(=O)Nc1ccc2c(c1)C(=O)N([C@@H](C)CO)C[C@H](C)[C@H](CN(C)C(=O)c1ccccc1)OCCCC[C@@H](C)O2 | inactive |
| C=C(C(=O)O)C1CCC2(C)CCC(=O)C(C)=C2C1 (centres undefined) | inactive |
| COc1cc(/C=C/C(=O)O[C@@H]2O[C@H](CO[C@@H]3O[C@H](CO)[C@@H](O)[C@H](O)[C@H]3O)[C@@H](O)[C@H](O)[C@H]2OC(=O)/C=C/c2cc(OC)c(O)c(OC)c2)cc(OC)c1O | inactive |
| COc1ccc(NC(=O)N(C)C[C@@H]2OCCCC[C@H](C)Oc3ccc(NC(=O)c4ccccc4)cc3C(=O)N([C@H](C)CO)C[C@H]2C)cc1 | inactive |
| CN(C)CC/C=C1\c2ccccc2CSc2ccccc21 | inactive |
| O=C(c1ccc(F)cc1)C1CCN(CCCCc2ccccc2)CC1 | inactive |
| C[C@@H]1CN([C@H](C)CO)C(=O)c2cccc(NS(=O)(=O)c3cccs3)c2O[C@@H]1CN(C)C(=O)Nc1cccc2ccccc12 | inactive |
| C[C@H](CO)N1C[C@H](C)[C@@H](CN(C)C)Oc2c(NC(=O)Nc3ccc(F)cc3)cccc2C1=O | inactive |
| CCn1c(SCC(=O)Nc2sc3c(c2C#N)CCCC3)nnc1-c1ccccc1O | inactive |
| C[C@H](CO)N1C[C@H](C)[C@@H](CN(C)S(=O)(=O)c2cn(C)cn2)OCCCC[C@H](C)Oc2ccc(NC(=O)Cc3ccccc3)cc2C1=O | inactive |
| C[C@@H]1CCCCO[C@H](CN(C)C(=O)C2CCCCC2)[C@@H](C)CN([C@@H](C)CO)C(=O)c2cc(NC(=O)Nc3ccccc3)ccc2O1 | active |
| COc1ccccc1NC(=O)c1ccc(OCC(=O)Nc2ccccc2F)cc1 | inactive |
| Cc1c(NC(=O)/C(C#N)=C/c2ccccc2Cl)c(=O)n(-c2ccccc2)n1C | inactive |
| Cc1noc(C)c1NC(=O)N(C)C[C@@H]1Oc2ccc(NC(=O)C3CC3)cc2C(=O)N([C@H](C)CO)C[C@@H]1C | inactive |
| C[C@@H]1CN([C@H](C)CO)C(=O)c2cccc(NS(C)(=O)=O)c2O[C@@H]1CN(C)C(=O)Nc1cccc2ccccc12 | inactive |
| C[C@H](CO)N1C[C@H](C)[C@H](CN(C)CC2CC2)Oc2ccc(NC(=O)c3ccncc3)cc2C1=O | inactive |
| C[C@H](CO)N1C[C@H](C)[C@@H](CN(C)Cc2ccc(C(F)(F)F)cc2)Oc2ccc(NC(=O)CCN3CCOCC3)cc2C1=O | inactive |

| Compound | outcome |
| --- | --- |
| C[C@H]1CCCCO[C@H](CN(C)C(=O)CCC(F)(F)F)[C@@H](C)CN([C@@H](C)CO)C(=O)c2cc(NC(=O)Nc3ccc4c(c3)OCO4)ccc2O1 | inactive |
| C[C@H](CO)N1C[C@H](C)[C@@H](CN(C)Cc2ccccc2)Oc2c(NC(=O)C3CCOCC3)cccc2C1=O | inactive |
| COc1ccc(S(=O)(=O)Nc2cccc3c2O[C@H](CN(C)Cc2ccc4c(c2)OCO4)[C@H](C)CN([C@@H](C)CO)C3=O)cc1 | inactive |
| C[C@@H]1CN([C@@H](C)CO)C(=O)Cc2cc(NC(=O)Cc3cn(C)c4ccccc34)ccc2O[C@H]1CN(C)C(=O)NC1CCCCC1 | inactive |
| COC(=O)c1cc(C)sc1NC(=S)Nc1ncn(Cc2ccc(F)cc2Cl)n1 | inactive |
| Cc1cc(C)c2nc(-c3cccnc3)cc(C(=O)Nc3sc(Cc4ccccc4)cc3C(N)=O)c2c1 | inactive |
| C[C@@H]1CN([C@H](C)CO)C(=O)c2cc(NC(=O)Nc3ccc4c(c3)OCO4)ccc2O[C@@H]1CN(C)Cc1ccc(C(F)(F)F)cc1 | inactive |
| Nc1nnc(SCC(=O)Nc2ccc(Cl)cc2O)s1 | inactive |
| O=C(O)c1cccc(S(=O)(=O)Nc2ccc(O)cc2Sc2nc3ccccc3s2)c1 | inactive |
| C[C@H]1CN([C@@H](C)CO)C(=O)c2cc(N(C)C)ccc2O[C@@H]1CN(C)C(=O)Nc1ccc2c(c1)OCO2 | inactive |
| O=C1O[C@@H](c2ccccc2)[C@@H](c2ccccc2)N2[C@@H](c3ccccc3OCCO)[C@]3(C(=O)Nc4ccccc43)[C@@H](C(=O)N3CCCCCCC3)[C@H]12 | active |
| O=C(NCCCn1ccnc1)c1cnn2c(C(F)(F)F)cc(-c3ccccc3)nc12 | inactive |
| C/C=C(\C)C(=O)O[C@H]1C=CC(=O)O[C@H]1/C=C/[C@H](O)[C@H](C)O | inactive |
| C[C@H](CO)N1C[C@H](C)[C@H](CN(C)S(=O)(=O)c2cn(C)cn2)Oc2ccc(N(C)C)cc2C1=O | inactive |
| Cc1nc(SCC(=O)O)[nH]c(=O)c1Oc1ccccc1 | inactive |
| Cc1cc(C(=O)Nc2cccc3c2O[C@@H](CN(C)Cc2ccc4c(c2)OCO4)[C@@H](C)CN([C@@H](C)CO)C3=O)n(C)n1 | inactive |
| OC1(c2ccc3c(c2)OCO3)OCC2C(c3ccc4c(c3)OCO4)OCC21O (centres undefined) | inactive |
| Cc1nnc(SCc2cc(=O)[nH]c(N3CCN(Cc4ccccc4)CC3)n2)s1 | inactive |
| CCO[C@H]1OC(C(=O)O)=C[C@@H](C2CCCCC2)[C@@H]1CCCO | inactive |
| C[C@@H]1CCCCO[C@@H](CN(C)Cc2ccc(C(=O)O)cc2)[C@H](C)CN([C@@H](C)CO)C(=O)c2cc(NC(=O)C3CCCCC3)ccc2O1 | inactive |
| CN(C)CCCSc1ccccc1NC(=O)/C=C/c1ccccc1 | inactive |
| C[C@@H]1CN([C@@H](C)CO)C(=O)c2cc(NS(C)(=O)=O)ccc2O[C@@H](C)CCCCO[C@@H]1CN(C)C(=O)c1ccccc1 | inactive |
| C[C@H](CO)N1C[C@H](C)[C@H](CN(C)Cc2ccc(C(=O)O)cc2)Oc2c(NC(=O)C3CCOCC3)cccc2C1=O | inactive |
| C[C@@H]1CCCCO[C@H](CN(C)C(=O)Cc2ccccc2)[C@H](C)CN([C@H](C)CO)C(=O)c2cc(NS(=O)(=O)c3cn(C)cn3)ccc2O1 | inactive |
| Cc1noc(C)c1S(=O)(=O)Nc1ccc2c(c1)CC(=O)N([C@@H](C)CO)C[C@H](C)[C@H](CN(C)S(=O)(=O)c1ccc(Cl)cc1)O2 | inactive |

| Compound | outcome |
| --- | --- |
| O=C(CN1CCOCC1)Nc1ccc(S(=O)(=O)N2CCCC2)cc1 | inactive |
| O=[N+]([O-])c1ccc(NCCNS(=O)(=O)c2ccc(Br)cc2)c(C(F)(F)F)c1 | inactive |
| CC(C)NC(=O)N(C)C[C@@H]1OCCCC[C@@H](C)Oc2ccc(NC(=O)Nc3ccccc3)cc2C(=O)N([C@H](C)CO)C[C@@H]1C | inactive |
| Cc1cc2c(=O)n(C)c(SCC(=O)c3cc4ccccc4o3)nc2s1 | inactive |
| C[C@H]1CN([C@@H](C)CO)C(=O)c2cc(NC(=O)Cn3cnnn3)ccc2O[C@@H]1CN(C)S(=O)(=O)c1cccs1 | inactive |
| CC(C)NC(=O)N(C)C[C@H]1Oc2ccc(NC(=O)CCC(F)(F)F)cc2CC(=O)N([C@@H](C)CO)C[C@@H]1C | inactive |
| Cc1nc(SCC(N)=O)c(C(N)=O)c(C)c1C | inactive |
| Cc1ccc(Cn2ncc3c(N4CCN(CCOc5ccc(C)cc5)CC4)ncnc32)cc1 | inactive |
| c1ccc2[nH]c(NCCN3CCOCC3)nc2c1 | inactive |
| C[C@H]1CN([C@@H](C)CO)C(=O)Cc2cc(NC(=O)Nc3ccccc3)ccc2O[C@H]1CN(C)Cc1ccncc1 | inactive |
| Cc1noc(C)c1S(=O)(=O)Nc1ccc2c(c1)C(=O)N([C@@H](C)CO)C[C@H](C)[C@@H](CN(C)C)OCCCC[C@@H](C)O2 | inactive |
| C[C@H]1CN([C@@H](C)CO)C(=O)c2cccc(NC(=O)Nc3ccccc3)c2O[C@@H]1CN(C)S(=O)(=O)c1ccc(F)cc1 | inactive |
| COc1ccc(S(=O)(=O)N(C)C[C@@H]2Oc3ncc(C#Cc4ccc(F)cc4)cc3C(=O)N([C@H](C)CO)C[C@@H]2C)cc1 | inactive |
| Cc1cc(OCC(=O)Nc2ccccc2C(N)=O)cc(C)c1Br | inactive |
| COc1ccc(S(=O)(=O)N(C)C[C@H]2Oc3c(NC(=O)C4CCOCC4)cccc3C(=O)N([C@@H](C)CO)C[C@@H]2C)cc1 | inactive |
| C[C@@H]1CN([C@@H](C)CO)C(=O)Cc2cc(NC(=O)Nc3ccc(F)cc3)ccc2O[C@@H]1CN(C)C | inactive |
| COc1ccc(C[C@H]2COC(=O)[C@@H]2Cc2ccc(O[C@@H]3O[C@H](CO)[C@@H](O)[C@H](O)[C@H]3O)c(OC)c2)cc1OC | inactive |
| C[C@H]1CN([C@@H](C)CO)C(=O)CCCn2cc(nn2)CO[C@@H]1CN(C)S(=O)(=O)c1cccs1 | inactive |
| COc1ccccc1N(CC(=O)N1CCCCC1)S(C)(=O)=O | inactive |
| C[C@@H]1CN([C@@H](C)CO)C(=O)c2cc(NS(C)(=O)=O)ccc2O[C@H]1CN(C)C(=O)Nc1ccc(F)cc1 | inactive |
| C[C@@H]1CN([C@@H](C)CO)C(=O)c2cccc(NC(=O)Nc3ccc(F)cc3)c2O[C@@H]1CN(C)Cc1ccc(C(=O)O)cc1 | inactive |
| C/C=C(\C)C(=O)OC(/C=C/C(O)C(C)O)C1C=CC(=O)O1 (centres undefined) | inactive |
| COc1ccc(S(=O)(=O)N(C)C[C@H]2Oc3c(NS(=O)(=O)c4cccs4)cccc3C(=O)N([C@H](C)CO)C[C@@H]2C)cc1 | inactive |
| C[C@@H]1CCCCO[C@@H](CN(C)Cc2ccncc2)[C@@H](C)CN([C@@H](C)CO)C(=O)c2cc(N(C)C)ccc2O1 | inactive |
